# Laboratory results published in publication PMC9911399, “Two distinct binding modes provide the RNA-binding protein RbFox with extraordinary sequence specificity”.
# Substitutions are numbered along the chain they refer to; changes in the protein carry UniProt numbers. Over roughly 16,000 sequences, “ka relative to ugcaugu” has its median near 0.096; the highest 2% begin near 0.35. The sample holds the highest values, similar sequences and a random draw of the others, so the mix is not that of the screen.
# B1: GACUAAG (DNA:RNA)
# RNA: GGGAGACCGGAAUUCAGAUUGUCCGACUAAGUUAAAUCCCGUCGUAGCCACCA
# DNA 1: CAATCTGAATTCCGGTCTCCC
# DNA 2: TGGTGGCTACGACGGGATT
# B2: CAUAAUU (DNA:RNA)
# RNA: B1 RNA with G25C, C27U, U28A, A30U, G31U
# DNA 1: CAATCTGAATTCCGGTCTCCC
# DNA 2: TGGTGGCTACGACGGGATT
# B3: AUCUAGU (DNA:RNA)
# RNA: B1 RNA with G25A, A26U, A30G, G31U
# DNA 1: CAATCTGAATTCCGGTCTCCC
# DNA 2: TGGTGGCTACGACGGGATT
# B4: UCGACUC (DNA:RNA)
# RNA: GGGAGACCGGAAUUCAGAUUGUCCUCGACUCUUAAAUCCCGUCGUAGCCACCA
# DNA 1: CAATCTGAATTCCGGTCTCCC
# DNA 2: TGGTGGCTACGACGGGATT
# B5: UACACUA (DNA:RNA)
# RNA: B4 RNA with C26A, G27C, C31A
# DNA 1: CAATCTGAATTCCGGTCTCCC
# DNA 2: TGGTGGCTACGACGGGATT
# B6: UCCUGAU (DNA:RNA)
# RNA: B1 RNA with G25U, A26C, A29G, G31U
# DNA 1: CAATCTGAATTCCGGTCTCCC
# DNA 2: TGGTGGCTACGACGGGATT
# B7: ACCUCGU (DNA:RNA)
# RNA: B1 RNA with G25A, A26C, A29C, A30G, G31U
# DNA 1: CAATCTGAATTCCGGTCTCCC
# DNA 2: TGGTGGCTACGACGGGATT
# B8: GAGUAGC (DNA:RNA)
# RNA: B1 RNA with C27G, A30G, G31C
# DNA 1: CAATCTGAATTCCGGTCTCCC
# DNA 2: TGGTGGCTACGACGGGATT
# B9: GAAUGAC (DNA:RNA)
# RNA: B1 RNA with C27A, A29G, G31C
# DNA 1: CAATCTGAATTCCGGTCTCCC
# DNA 2: TGGTGGCTACGACGGGATT
# B10: ACCAGAA (DNA:RNA)
# RNA: B1 RNA with G25A, A26C, U28A, A29G, G31A
# DNA 1: CAATCTGAATTCCGGTCTCCC
# DNA 2: TGGTGGCTACGACGGGATT
# B11: CGAUGAC (DNA:RNA)
# RNA: B1 RNA with G25C, A26G, C27A, A29G, G31C
# DNA 1: CAATCTGAATTCCGGTCTCCC
# DNA 2: TGGTGGCTACGACGGGATT
# B12: AGAAUGA (DNA:RNA)
# RNA: B4 RNA with U25A, C26G, G27A, C29U, U30G, C31A
# DNA 1: CAATCTGAATTCCGGTCTCCC
# DNA 2: TGGTGGCTACGACGGGATT
# B13: AGAUUGA (DNA:RNA)
# RNA: B1 RNA with G25A, A26G, C27A, A29U, A30G, G31A
# DNA 1: CAATCTGAATTCCGGTCTCCC
# DNA 2: TGGTGGCTACGACGGGATT
# B14: GAUUGAC (DNA:RNA)
# RNA: B1 RNA with C27U, A29G, G31C
# DNA 1: CAATCTGAATTCCGGTCTCCC
# DNA 2: TGGTGGCTACGACGGGATT
# B15: UGAAUAU (DNA:RNA)
# RNA: B4 RNA with C26G, G27A, C29U, U30A, C31U
# DNA 1: CAATCTGAATTCCGGTCTCCC
# DNA 2: TGGTGGCTACGACGGGATT
# B16: AGAUUAU (DNA:RNA)
# RNA: B1 RNA with G25A, A26G, C27A, A29U, G31U
# DNA 1: CAATCTGAATTCCGGTCTCCC
# DNA 2: TGGTGGCTACGACGGGATT
# B17: AAUCAGU (DNA:RNA)
# RNA: B1 RNA with G25A, C27U, U28C, A30G, G31U
# DNA 1: CAATCTGAATTCCGGTCTCCC
# DNA 2: TGGTGGCTACGACGGGATT
# B18: GCAACGU (DNA:RNA)
# RNA: B4 RNA with U25G, G27A, U30G, C31U
# DNA 1: CAATCTGAATTCCGGTCTCCC
# DNA 2: TGGTGGCTACGACGGGATT
# B19: UGGCACC (DNA:RNA)
# RNA: B4 RNA with C26G, A28C, C29A, U30C
# DNA 1: CAATCTGAATTCCGGTCTCCC
# DNA 2: TGGTGGCTACGACGGGATT
# B20: UGGCAUG (DNA:RNA)
# RNA: B4 RNA with C26G, A28C, C29A, C31G
# DNA 1: CAATCTGAATTCCGGTCTCCC
# DNA 2: TGGTGGCTACGACGGGATT
# B21: UGGCAUU (DNA:RNA)
# RNA: B4 RNA with C26G, A28C, C29A, C31U
# DNA 1: CAATCTGAATTCCGGTCTCCC
# DNA 2: TGGTGGCTACGACGGGATT
# B22: UGGCAUA (DNA:RNA)
# RNA: B4 RNA with C26G, A28C, C29A, C31A
# DNA 1: CAATCTGAATTCCGGTCTCCC
# DNA 2: TGGTGGCTACGACGGGATT
# B23: UGGCAGA (DNA:RNA)
# RNA: B4 RNA with C26G, A28C, C29A, U30G, C31A
# DNA 1: CAATCTGAATTCCGGTCTCCC
# DNA 2: TGGTGGCTACGACGGGATT
# B24: UGGCAUC (DNA:RNA)
# RNA: B4 RNA with C26G, A28C, C29A
# DNA 1: CAATCTGAATTCCGGTCTCCC
# DNA 2: TGGTGGCTACGACGGGATT
# Target: T1, RBFOX1 RRM RbFoxmut (Fox-RRM*) (Homo sapiens, UniProt Q9NWB1 109-208, R118D;E147R;N151S;E152T)
# T1 sequence: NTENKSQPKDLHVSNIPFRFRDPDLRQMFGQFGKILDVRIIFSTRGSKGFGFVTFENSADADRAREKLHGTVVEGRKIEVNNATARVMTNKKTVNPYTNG
# Experiment: EMSA; HiTS-Eq, 1 nM pool, 10 min; buffer printed only for the single-RNA assays: 10 mM Tris pH 7.5, 150 mM NaCl, 3.4 mM EDTA, 0.001% NP-40, 30 C
# Conditions: tags: His6 N-terminal (pET28a); label: 5' 32P
# Outline: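 Relative association constants, normalised to the cognate motif, were derived by comparing read counts of each RNA species with those of the control reaction. The RNA sequenced was the free fraction, separated by 8% native PAGE after a 10 min equilibration in 50 µL of 1 nM 5′-radiolabelled RNA (7 randomized nucleotides) with increasing concentrations of purified wild-type or mutant RbFox RRM.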
row,Binder,binding signal
1,B1,0.101 KA relative to UGCAUGU
2,B2,0.0899 KA relative to UGCAUGU
3,B3,0.14 KA relative to UGCAUGU
4,B4,0.0668 KA relative to UGCAUGU
5,B5,0.0954 KA relative to UGCAUGU
6,B6,0.0975 KA relative to UGCAUGU
7,B7,0.106 KA relative to UGCAUGU
8,B8,0.108 KA relative to UGCAUGU
9,B9,0.829 KA relative to UGCAUGU
10,B10,0.0963 KA relative to UGCAUGU
11,B11,0.141 KA relative to UGCAUGU
12,B12,0.646 KA relative to UGCAUGU
13,B13,0.117 KA relative to UGCAUGU
14,B14,0.109 KA relative to UGCAUGU
15,B15,0.0814 KA relative to UGCAUGU
16,B16,0.124 KA relative to UGCAUGU
17,B17,0.0868 KA relative to UGCAUGU
18,B18,0.094 KA relative to UGCAUGU
19,B19,0.113 KA relative to UGCAUGU
20,B20,1.17 KA relative to UGCAUGU
21,B21,0.1 KA relative to UGCAUGU
22,B22,0.127 KA relative to UGCAUGU
23,B23,0.0918 KA relative to UGCAUGU
24,B24,0.411 KA relative to UGCAUGU
